# Measured values published in PubChem BioAssay (NCI).
# This is part of a sample that, as a whole, favours compounds with a hit. Of some 83,000 tested, about 20% had one in any assay.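 Activity criterion: percent growth below 10, measured after cells in 96-well plates were exposed to a single compound concentration for 48 hours.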 Unmarked numbers belong to inactive results. Active and inactive are the calls of the source.
# Experiments:
# Test in all cases: NCI-60 one-dose screen, 48 h (100 = growth as untreated, 0 = no growth, -100 = all killed)
# Conditions in all cases: 10 µM
# 786-0 renal = test system: 786-0 renal
# MALME-3M melanoma = test system: MALME-3M melanoma
# RXF 393 renal = test system: RXF 393 renal
# UACC-257 melanoma = test system: UACC-257 melanoma
# SK-MEL-2 melanoma = test system: SK-MEL-2 melanoma
# SN12C renal = test system: SN12C renal
# TK-10 renal = test system: TK-10 renal
# ACHN renal = test system: ACHN renal
# A498 renal = test system: A498 renal
# RPMI-8226 leukemia = test system: RPMI-8226 leukemia
# OVCAR-8 ovarian = test system: OVCAR-8 ovarian
# OVCAR-4 ovarian = test system: OVCAR-4 ovarian
# SK-OV-3 ovarian = test system: SK-OV-3 ovarian
# IGROV1 ovarian = test system: IGROV1 ovarian
# OVCAR-3 ovarian = test system: OVCAR-3 ovarian
# NCI/ADR-RES ovarian = test system: NCI/ADR-RES ovarian
# T-47D breast = test system: T-47D breast
# BT-549 breast = test system: BT-549 breast
# MDA-MB-435 melanoma = test system: MDA-MB-435 melanoma
# MCF7 breast = test system: MCF7 breast
SMILES,growth (786-0 renal),growth (MALME-3M melanoma),growth (RXF 393 renal),growth (UACC-257 melanoma),growth (SK-MEL-2 melanoma),growth (SN12C renal),growth (TK-10 renal),growth (ACHN renal),growth (A498 renal),growth (RPMI-8226 leukemia),growth (OVCAR-8 ovarian),growth (OVCAR-4 ovarian),growth (SK-OV-3 ovarian),growth (IGROV1 ovarian),growth (OVCAR-3 ovarian),growth (NCI/ADR-RES ovarian),growth (T-47D breast),growth (BT-549 breast),growth (MDA-MB-435 melanoma),growth (MCF7 breast)
COCCOCCOCCOc1ccc(-n2cc(-c3ccc(O[C@H]4O[C@@H]5OC6(C)CC[C@H]7[C@H](C)CC[C@@H]([C@H]4C)[C@@]57OO6)cc3)nn2)cc1,56.7%,8.12% (active),69.4%,39.7%,16.8%,83%,36.7%,17.4%,93.8%,20.9%,22.2%,28.8%,84%,50.2%,46%,34.2%,17.3%,3.83% (active),19.3%,14.9%
C=CC[Se]C(=O)c1cncc(C(=O)[Se]CC=C)c1,-97.3% (active),-67% (active),-91.9% (active),-75% (active),-54.1% (active),-95.6% (active),-20.3% (active),-12.9% (active),29.9%,-42.2% (active),-87.3% (active),-62.8% (active),-92.2% (active),-92% (active),-89.5% (active),-70.2% (active),-42.2% (active),-94.9% (active),-62.9% (active),-42.7% (active)
CN(C)CCc1cn(C2CCC2)c2cccc(O)c12,50%,46.5%,53.2%,41.8%,99.4%,68%,103%,84.6%,95%,24.4%,96.6%,86.6%,92.9%,84.2%,93.6%,74.3%,69.9%,68.1%,45.9%,22.4%
O=C(/C=C/c1ccc(F)cc1)c1nc2ccccc2n1Cc1ccc(Br)cc1,-82.4% (active),-77.9% (active),-91.1% (active),-17.4% (active),-61.3% (active),-40.4% (active),-19.1% (active),-73.9% (active),58.6%,-34.7% (active),-1.74% (active),19.2%,30.2%,-35% (active),-73.6% (active),-59.8% (active),-52.5% (active),-78.1% (active),-74% (active),-27.4% (active)
COc1cc(OC)c(/C=C/C(=O)c2nc3ccccc3n2Cc2ccc(F)cc2)c(OC)c1,85%,105%,33.7%,98.3%,104%,77.3%,109%,75.2%,130%,78.4%,79.7%,56.7%,88.2%,101%,98.4%,78.2%,61.8%,77.8%,83.5%,56.1%
COc1cc2cc(C(=O)N3C[C@@H](CCl)c4c3cc(OC(=O)N3CCN(C(=O)CCC(=O)N5CCN(C)CC5)[C@@H]5CSSC[C@@H]53)c3ccccc43)[nH]c2c(OC)c1OC,-80.9% (active),-99.3% (active),-91.2% (active),-71.7% (active),-83.3% (active),-37.7% (active),5.55% (active),-31.6% (active),-10.8% (active),6.09% (active),-32.1% (active),-6.42% (active),3.05% (active),-50.7% (active),16.4%,-56.6% (active),1.49% (active),-81.3% (active),3.09% (active),-92.4% (active)
O=C(/C=C/c1cccc(Br)c1)c1nc2ccccc2n1Cc1ccc(Br)cc1,-79% (active),-36.5% (active),-81.2% (active),6.73% (active),-42.3% (active),-10.1% (active),10.4%,-30.5% (active),81.5%,-34.8% (active),-8.23% (active),35.3%,65.4%,-8.02% (active),-51.5% (active),-48.8% (active),-0.946% (active),-44.7% (active),-31.2% (active),-32.8% (active)
CC(=C\C(=O)Oc1ccc2c3c1OC1C(O)CCC4(O)C(C2)N(CC2CCC2)CCC314)/C=C1\CCCc2ccccc21 (stereo not given),45.1%,34.6%,37.7%,-36.8% (active),84.3%,60.9%,65.2%,84.9%,125%,30.1%,76.9%,55.6%,80.9%,67.1%,77.2%,63.8%,24.4%,58.7%,61.8%,35.3%
